Tests used:
[1] = molecular target: T1, Mitogen-activated protein kinase 12 (Homo sapiens) (UniProt P53778); conditions: at 1 µM;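 also: values are averaged p38gamma kinase inhibition readings, compounds tested at 1 µM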
T1 sequence (whole entry): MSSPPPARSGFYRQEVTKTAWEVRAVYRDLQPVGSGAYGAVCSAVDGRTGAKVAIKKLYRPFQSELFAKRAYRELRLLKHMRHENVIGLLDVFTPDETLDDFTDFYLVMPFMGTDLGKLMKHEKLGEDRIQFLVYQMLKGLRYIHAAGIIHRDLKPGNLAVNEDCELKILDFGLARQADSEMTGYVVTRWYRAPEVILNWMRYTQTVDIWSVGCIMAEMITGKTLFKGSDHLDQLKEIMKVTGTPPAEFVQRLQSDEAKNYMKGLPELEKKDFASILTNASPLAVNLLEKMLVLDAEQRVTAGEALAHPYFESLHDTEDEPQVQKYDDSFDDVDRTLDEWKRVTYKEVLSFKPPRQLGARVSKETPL

[2] = molecular target: SRSF protein kinase 1 (Homo sapiens) (UniProt Q96SB4); conditions: at 0.1 µM
Sequence of SRSF protein kinase 1 (Homo sapiens) (Q96SB4 whole entry, canonical isoform): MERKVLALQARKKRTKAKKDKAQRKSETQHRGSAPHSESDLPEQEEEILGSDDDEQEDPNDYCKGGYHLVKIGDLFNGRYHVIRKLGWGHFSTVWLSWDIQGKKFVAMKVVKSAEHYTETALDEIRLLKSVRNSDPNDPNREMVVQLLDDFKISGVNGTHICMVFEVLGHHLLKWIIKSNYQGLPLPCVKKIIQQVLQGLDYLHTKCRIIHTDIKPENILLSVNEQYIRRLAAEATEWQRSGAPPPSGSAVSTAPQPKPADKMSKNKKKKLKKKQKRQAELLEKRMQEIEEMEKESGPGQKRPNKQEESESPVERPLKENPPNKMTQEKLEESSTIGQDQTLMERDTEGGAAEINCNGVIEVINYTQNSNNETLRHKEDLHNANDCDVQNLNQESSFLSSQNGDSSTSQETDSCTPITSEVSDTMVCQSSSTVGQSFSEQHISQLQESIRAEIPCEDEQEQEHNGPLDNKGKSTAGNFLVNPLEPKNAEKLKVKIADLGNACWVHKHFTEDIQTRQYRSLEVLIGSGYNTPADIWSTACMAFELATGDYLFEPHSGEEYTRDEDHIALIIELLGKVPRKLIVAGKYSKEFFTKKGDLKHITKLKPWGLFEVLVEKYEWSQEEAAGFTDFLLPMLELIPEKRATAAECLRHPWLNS

[3] = molecular target: SRSF protein kinase 1 (Homo sapiens) (UniProt Q96SB4); conditions: at 1 µM
[4] = molecular target: Phosphatidylinositol 4,5-bisphosphate 3-kinase catalytic subunit alpha isoform (Homo sapiens) (UniProt P42336); conditions: at 0.1 µM
Sequence of Phosphatidylinositol 4,5-bisphosphate 3-kinase catalytic subunit alpha isoform (Homo sapiens) (P42336 whole entry, canonical isoform): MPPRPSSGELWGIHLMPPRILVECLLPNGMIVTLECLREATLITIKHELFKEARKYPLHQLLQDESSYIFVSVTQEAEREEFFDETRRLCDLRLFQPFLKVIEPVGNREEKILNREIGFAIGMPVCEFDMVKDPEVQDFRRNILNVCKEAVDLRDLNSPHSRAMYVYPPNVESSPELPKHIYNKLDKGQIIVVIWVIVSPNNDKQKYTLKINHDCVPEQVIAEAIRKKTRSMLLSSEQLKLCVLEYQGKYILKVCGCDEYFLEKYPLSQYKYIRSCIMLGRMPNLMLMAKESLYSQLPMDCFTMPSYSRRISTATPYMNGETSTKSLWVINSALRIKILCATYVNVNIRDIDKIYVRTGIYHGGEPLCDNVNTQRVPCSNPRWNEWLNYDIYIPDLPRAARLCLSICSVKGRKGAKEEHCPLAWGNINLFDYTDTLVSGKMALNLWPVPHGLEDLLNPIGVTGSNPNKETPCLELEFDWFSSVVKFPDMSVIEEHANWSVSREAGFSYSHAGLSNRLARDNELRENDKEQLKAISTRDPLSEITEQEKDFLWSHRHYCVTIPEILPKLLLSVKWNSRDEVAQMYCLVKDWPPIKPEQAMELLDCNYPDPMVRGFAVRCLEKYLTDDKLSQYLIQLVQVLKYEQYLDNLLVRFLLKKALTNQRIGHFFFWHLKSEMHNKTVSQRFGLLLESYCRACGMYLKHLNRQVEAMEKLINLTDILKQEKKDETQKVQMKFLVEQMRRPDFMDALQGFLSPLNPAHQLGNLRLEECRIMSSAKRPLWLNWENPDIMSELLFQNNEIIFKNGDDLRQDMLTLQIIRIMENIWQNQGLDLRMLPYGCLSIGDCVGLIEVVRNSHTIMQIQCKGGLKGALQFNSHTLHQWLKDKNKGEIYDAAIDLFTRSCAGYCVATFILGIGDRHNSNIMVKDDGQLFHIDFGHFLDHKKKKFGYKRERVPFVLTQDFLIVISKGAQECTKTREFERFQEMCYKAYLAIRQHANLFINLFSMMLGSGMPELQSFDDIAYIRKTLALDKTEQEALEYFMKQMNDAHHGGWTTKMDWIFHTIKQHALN

[5] = molecular target: Phosphatidylinositol 4,5-bisphosphate 3-kinase catalytic subunit alpha isoform (Homo sapiens) (UniProt P42336); conditions: at 1 µM
[6] = molecular target: T2, Phosphatidylinositol 4,5-bisphosphate 3-kinase catalytic subunit delta isoform (Homo sapiens) (UniProt O00329); conditions: at 0.1 µM
T2 sequence (whole entry): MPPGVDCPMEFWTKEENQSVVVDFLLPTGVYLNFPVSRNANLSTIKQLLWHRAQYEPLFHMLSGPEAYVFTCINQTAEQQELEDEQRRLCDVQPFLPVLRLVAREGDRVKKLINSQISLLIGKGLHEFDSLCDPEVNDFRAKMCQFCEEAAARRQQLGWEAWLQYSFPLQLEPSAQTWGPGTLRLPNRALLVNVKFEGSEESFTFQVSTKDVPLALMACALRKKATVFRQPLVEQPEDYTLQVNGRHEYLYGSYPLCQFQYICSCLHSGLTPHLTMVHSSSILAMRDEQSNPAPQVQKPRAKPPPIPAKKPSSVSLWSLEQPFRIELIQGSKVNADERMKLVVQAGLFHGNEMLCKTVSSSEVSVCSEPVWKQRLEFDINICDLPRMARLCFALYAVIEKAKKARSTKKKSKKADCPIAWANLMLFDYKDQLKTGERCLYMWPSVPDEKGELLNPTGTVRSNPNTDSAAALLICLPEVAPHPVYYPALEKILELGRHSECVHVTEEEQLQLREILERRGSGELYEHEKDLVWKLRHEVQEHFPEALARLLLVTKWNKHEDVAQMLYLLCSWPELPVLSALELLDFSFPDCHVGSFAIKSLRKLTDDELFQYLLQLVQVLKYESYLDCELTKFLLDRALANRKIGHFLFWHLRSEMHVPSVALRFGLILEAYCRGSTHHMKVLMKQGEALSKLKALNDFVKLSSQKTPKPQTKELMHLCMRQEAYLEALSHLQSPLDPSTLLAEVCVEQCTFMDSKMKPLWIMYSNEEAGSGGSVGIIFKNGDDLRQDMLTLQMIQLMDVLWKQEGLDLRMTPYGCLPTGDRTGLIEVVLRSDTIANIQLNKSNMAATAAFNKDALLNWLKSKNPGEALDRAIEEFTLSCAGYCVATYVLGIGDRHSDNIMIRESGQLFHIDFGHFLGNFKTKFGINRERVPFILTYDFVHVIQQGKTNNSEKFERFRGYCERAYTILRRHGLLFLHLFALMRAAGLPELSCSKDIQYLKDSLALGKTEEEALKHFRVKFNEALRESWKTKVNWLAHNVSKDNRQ

[7] = molecular target: T2, Phosphatidylinositol 4,5-bisphosphate 3-kinase catalytic subunit delta isoform (Homo sapiens); conditions: at 1 µM
[8] = molecular target: Phosphatidylinositol 4-kinase beta (Homo sapiens) (UniProt Q9UBF8); conditions: at 0.1 µM
Sequence of Phosphatidylinositol 4-kinase beta (Homo sapiens) (Q9UBF8 2-816 limits assumed): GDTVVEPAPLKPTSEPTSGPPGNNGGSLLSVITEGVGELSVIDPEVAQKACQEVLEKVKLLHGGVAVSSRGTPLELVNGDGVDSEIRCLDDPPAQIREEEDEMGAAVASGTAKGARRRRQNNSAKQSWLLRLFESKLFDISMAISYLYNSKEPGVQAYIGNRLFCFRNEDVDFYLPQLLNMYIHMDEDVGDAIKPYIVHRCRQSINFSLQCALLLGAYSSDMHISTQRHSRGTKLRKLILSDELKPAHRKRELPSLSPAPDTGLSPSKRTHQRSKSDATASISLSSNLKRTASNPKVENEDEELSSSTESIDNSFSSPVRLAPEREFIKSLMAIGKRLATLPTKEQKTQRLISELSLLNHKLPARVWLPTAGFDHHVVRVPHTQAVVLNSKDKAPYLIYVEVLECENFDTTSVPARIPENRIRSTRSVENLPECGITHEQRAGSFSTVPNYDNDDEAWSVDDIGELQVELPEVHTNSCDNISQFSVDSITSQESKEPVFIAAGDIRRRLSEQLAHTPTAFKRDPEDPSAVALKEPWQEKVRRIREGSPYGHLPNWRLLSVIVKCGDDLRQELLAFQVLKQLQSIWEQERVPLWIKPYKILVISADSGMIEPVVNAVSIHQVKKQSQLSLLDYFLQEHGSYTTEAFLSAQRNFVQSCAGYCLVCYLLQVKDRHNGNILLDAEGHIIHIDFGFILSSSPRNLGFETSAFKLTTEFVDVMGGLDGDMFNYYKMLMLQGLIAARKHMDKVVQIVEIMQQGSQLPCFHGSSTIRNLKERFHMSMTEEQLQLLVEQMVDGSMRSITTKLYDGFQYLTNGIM

[9] = molecular target: Phosphatidylinositol 4-kinase beta (Homo sapiens) (UniProt Q9UBF8); conditions: at 1 µM
[10] = molecular target: Sphingosine kinase 1 (Homo sapiens) (UniProt Q9NYA1); conditions: at 0.1 µM
Sequence of Sphingosine kinase 1 (Homo sapiens) (Q9NYA1 whole entry): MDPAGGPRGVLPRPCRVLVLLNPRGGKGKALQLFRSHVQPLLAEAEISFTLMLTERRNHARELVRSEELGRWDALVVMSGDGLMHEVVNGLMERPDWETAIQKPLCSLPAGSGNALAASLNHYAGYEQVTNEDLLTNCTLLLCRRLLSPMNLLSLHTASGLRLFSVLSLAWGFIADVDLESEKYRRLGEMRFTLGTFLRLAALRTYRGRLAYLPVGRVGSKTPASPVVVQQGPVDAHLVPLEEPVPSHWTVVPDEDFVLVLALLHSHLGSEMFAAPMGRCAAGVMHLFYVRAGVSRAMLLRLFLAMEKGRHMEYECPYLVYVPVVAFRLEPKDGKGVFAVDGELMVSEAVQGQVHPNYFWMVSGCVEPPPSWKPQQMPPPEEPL

[11] = molecular target: Sphingosine kinase 1 (Homo sapiens) (UniProt Q9NYA1); conditions: at 1 µM
[12] = molecular target: T3, Sphingosine kinase 2 (Homo sapiens) (UniProt Q9NRA0); conditions: at 0.1 µM
T3 sequence (whole entry): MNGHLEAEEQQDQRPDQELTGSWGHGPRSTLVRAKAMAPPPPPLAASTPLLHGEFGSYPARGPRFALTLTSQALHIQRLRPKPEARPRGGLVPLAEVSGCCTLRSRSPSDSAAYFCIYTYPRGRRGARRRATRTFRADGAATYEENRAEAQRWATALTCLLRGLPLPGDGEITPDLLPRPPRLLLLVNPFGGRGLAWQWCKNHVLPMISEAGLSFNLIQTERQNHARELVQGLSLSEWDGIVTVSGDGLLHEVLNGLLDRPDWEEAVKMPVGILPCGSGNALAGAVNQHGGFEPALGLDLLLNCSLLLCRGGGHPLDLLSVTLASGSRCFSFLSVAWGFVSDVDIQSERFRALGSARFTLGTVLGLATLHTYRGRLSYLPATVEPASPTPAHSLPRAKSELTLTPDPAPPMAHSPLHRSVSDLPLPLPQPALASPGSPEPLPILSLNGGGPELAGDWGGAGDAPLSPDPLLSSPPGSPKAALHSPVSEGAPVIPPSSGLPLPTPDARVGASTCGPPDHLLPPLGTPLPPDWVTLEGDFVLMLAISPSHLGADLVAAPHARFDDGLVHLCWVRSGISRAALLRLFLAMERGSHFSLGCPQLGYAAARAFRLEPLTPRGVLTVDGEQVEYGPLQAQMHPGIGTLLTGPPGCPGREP

[13] = molecular target: T3, Sphingosine kinase 2 (Homo sapiens); conditions: at 1 µM
[14] = molecular target: Casein kinase II subunit alpha (Homo sapiens) (UniProt P68400); conditions: at 0.1 µM
Sequence of Casein kinase II subunit alpha (Homo sapiens) (P68400 whole entry, looked up): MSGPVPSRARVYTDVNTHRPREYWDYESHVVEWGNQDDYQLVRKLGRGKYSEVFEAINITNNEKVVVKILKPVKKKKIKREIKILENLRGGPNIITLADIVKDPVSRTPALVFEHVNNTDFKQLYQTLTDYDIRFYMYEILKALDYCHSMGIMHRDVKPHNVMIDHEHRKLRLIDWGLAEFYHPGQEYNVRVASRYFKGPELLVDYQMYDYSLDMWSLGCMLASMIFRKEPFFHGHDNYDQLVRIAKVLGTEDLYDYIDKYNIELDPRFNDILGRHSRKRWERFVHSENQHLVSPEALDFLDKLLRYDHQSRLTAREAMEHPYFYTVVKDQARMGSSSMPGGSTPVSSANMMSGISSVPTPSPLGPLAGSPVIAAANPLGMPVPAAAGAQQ

[15] = molecular target: Casein kinase II subunit alpha (Homo sapiens) (UniProt P68400); conditions: at 1 µM
[16] = molecular target: T4, Inhibitor of nuclear factor kappa-B kinase subunit alpha (Homo sapiens) (UniProt O15111); conditions: at 0.1 µM
T4 sequence (whole entry): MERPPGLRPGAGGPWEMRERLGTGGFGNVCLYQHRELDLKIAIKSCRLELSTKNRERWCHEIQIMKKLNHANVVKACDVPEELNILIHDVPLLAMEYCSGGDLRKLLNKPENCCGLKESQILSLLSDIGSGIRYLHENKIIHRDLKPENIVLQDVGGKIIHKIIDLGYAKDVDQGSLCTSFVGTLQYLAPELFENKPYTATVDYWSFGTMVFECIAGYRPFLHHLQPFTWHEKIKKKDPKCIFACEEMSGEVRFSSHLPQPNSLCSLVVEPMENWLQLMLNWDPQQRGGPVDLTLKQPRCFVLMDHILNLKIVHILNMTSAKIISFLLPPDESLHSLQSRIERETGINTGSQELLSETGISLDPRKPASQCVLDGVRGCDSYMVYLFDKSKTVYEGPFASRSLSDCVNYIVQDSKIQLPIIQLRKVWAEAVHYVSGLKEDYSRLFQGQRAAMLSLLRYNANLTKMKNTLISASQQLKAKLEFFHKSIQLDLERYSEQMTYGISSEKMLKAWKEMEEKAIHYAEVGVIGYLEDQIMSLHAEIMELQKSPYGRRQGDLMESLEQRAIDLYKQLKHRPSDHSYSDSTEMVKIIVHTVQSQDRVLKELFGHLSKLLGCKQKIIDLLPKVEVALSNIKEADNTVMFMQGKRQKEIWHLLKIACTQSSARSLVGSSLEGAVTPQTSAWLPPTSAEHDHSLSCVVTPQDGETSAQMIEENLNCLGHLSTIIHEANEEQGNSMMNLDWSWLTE

[17] = molecular target: T4, Inhibitor of nuclear factor kappa-B kinase subunit alpha (Homo sapiens); conditions: at 1 µM
[18] = molecular target: T5, Inhibitor of nuclear factor kappa-B kinase subunit beta (Homo sapiens) (UniProt O14920); conditions: at 0.1 µM
T5 sequence (whole entry): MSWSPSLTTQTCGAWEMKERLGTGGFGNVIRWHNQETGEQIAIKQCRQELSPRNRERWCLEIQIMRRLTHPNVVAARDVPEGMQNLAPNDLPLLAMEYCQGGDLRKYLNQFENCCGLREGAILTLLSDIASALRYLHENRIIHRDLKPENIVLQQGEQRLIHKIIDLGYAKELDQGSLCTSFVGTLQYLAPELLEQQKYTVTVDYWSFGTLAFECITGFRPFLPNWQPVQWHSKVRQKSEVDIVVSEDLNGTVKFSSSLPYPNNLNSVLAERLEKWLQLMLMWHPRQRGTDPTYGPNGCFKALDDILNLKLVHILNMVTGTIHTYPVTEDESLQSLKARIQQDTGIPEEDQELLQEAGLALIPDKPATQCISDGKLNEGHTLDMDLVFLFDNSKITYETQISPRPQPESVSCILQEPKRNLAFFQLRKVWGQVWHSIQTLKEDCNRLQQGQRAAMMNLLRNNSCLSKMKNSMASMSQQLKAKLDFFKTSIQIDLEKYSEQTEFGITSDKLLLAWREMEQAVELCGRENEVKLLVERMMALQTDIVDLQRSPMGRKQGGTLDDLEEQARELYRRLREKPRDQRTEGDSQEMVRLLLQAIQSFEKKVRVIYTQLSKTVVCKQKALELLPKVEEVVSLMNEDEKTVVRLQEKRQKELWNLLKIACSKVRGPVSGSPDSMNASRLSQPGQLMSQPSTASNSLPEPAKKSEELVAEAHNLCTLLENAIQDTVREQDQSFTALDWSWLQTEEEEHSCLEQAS

[19] = molecular target: T5, Inhibitor of nuclear factor kappa-B kinase subunit beta (Homo sapiens); conditions: at 1 µM
[20] = molecular target: T6, Inhibitor of nuclear factor kappa-B kinase subunit epsilon (Homo sapiens) (UniProt Q14164); conditions: at 0.1 µM;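 also: mean inhibition of IKKε reported, from the GSK PKIS dataset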
T6 sequence (whole entry): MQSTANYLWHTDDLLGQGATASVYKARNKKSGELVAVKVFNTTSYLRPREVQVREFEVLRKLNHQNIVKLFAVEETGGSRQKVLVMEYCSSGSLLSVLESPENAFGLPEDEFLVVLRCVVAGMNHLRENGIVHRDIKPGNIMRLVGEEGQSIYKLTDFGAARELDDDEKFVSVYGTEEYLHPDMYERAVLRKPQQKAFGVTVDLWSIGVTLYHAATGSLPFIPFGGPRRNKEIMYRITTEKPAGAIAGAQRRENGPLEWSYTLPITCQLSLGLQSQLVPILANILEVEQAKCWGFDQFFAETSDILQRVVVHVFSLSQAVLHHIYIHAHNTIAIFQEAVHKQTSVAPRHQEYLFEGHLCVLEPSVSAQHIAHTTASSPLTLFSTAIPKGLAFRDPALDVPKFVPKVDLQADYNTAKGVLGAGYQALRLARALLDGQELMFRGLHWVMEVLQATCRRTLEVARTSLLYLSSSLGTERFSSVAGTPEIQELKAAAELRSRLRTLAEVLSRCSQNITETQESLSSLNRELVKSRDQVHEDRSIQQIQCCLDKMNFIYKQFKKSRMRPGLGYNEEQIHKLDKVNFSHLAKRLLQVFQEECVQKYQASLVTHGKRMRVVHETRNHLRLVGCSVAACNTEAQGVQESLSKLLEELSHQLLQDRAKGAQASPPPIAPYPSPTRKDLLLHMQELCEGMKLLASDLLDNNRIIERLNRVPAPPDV

Compound `Nc1nccc(-c2c(-c3ccc(F)cc3)ncn2CCCN2CCOCC2)n1` has an inhibition [1] of 3.58%, an inhibition [2] of -1.35% and an inhibition [3] of -2.36%. The inhibition [4] was 3.59%, the inhibition [5] was 3.13% and the inhibition [6] was 0.42%. The inhibition [7] was 3.48%, the inhibition [8] was -8.25% and the inhibition [9] was -2.19%. For the same compound, the inhibition [10] was 2.43%, the inhibition [11] was -6.06% and the inhibition [12] was -0.3%. For the same compound, the inhibition [13] was 0.84%, the inhibition [14] was 2.78% and the inhibition [15] was 4.35%. For the same compound, the inhibition [16] was 3.83%, the inhibition [17] was 5.27% and the inhibition [18] was 6.3%. The inhibition [19] was 5.49% and the inhibition [20] was 4.76%.
`Cc1ccc(C(=O)NC2CC2)cc1-c1ccc2[nH]ncc2c1` showed an inhibition [1] of -1.96%, an inhibition [2] of -0.04% and an inhibition [3] of 1.22%. It also gave an inhibition [4] of -3.9%, an inhibition [5] of -3.53% and an inhibition [6] of -1.94%. It also gave an inhibition [7] of -0.26%, an inhibition [8] of 4.33% and an inhibition [9] of -2.52%. It also gave an inhibition [10] of -0.6%, an inhibition [11] of -1.63% and an inhibition [12] of -1.1%. For the same compound, the inhibition [13] was 0.65%, the inhibition [14] was -2.79% and the inhibition [15] was -1.68%. The inhibition [16] was 7.28%, the inhibition [17] was -2.31% and the inhibition [18] was -3.22%. The inhibition [19] was -2.64% and the inhibition [20] was -3.17%.
`Cc1ccc(O)cc1Nc1ccnc2ccc(S(C)(=O)=O)cc12` showed an inhibition [1] of 3.79%, an inhibition [2] of -0.84% and an inhibition [3] of 2.51%. The inhibition [4] was 9.67%, the inhibition [5] was 39.6% and the inhibition [6] was 10.9%. It also gave an inhibition [7] of 50.7%, an inhibition [8] of -3.87% and an inhibition [9] of 1.39%. For the same compound, the inhibition [10] was 1.12%, the inhibition [11] was -1.32% and the inhibition [12] was 1.04%. For the same compound, the inhibition [13] was 1.77%, the inhibition [14] was 3.63% and the inhibition [15] was 8.35%. The inhibition [16] was 5.42%, the inhibition [17] was 9.92% and the inhibition [18] was 6.57%. For the same compound, the inhibition [19] was 8.43% and the inhibition [20] was 6.64%.
